Publication PMC4552634, “A New Set of Chemical Starting Points with Plasmodium falciparum Transmission-Blocking Potential for Antimalarial Drug Discovery” (PLoS ONE, 2015)
Out of some 13,000 compounds screened, about 3,200 (25%) showed an effect of 50% or more. This is one part of the list.

Test system: P. falciparum stage V gametocytes
Set-up: BacTiter-Glo ATP luminescence viability of purified stage V gametocytes in 384-well plates, per cent inhibition versus DMSO
Conditions: 48 h, 5 µM; inhibitor

Compound	% Inhibition [%]
CCc1cc(I)c2c(c1)C(NCCCNc1cc(=O)c3ccccc3[nH]1)CCN2 (stereo not drawn) [TCMDC-140023]	-10.14
Cc1cc(N(CCCN(C)C)Cc2cc(F)cc(F)c2)nc(Nc2ccc(Cl)cc2)n1 [TCMDC-132203]	-7.276
CCCCN(CCCC)CCNC(=O)c1cccc(NC(=O)N2CCc3cc(SC)c(C(F)(F)F)cc32)c1 [TCMDC-139012]	-13.47
O=C(c1cc2ccccc2o1)N1CCc2cc3nccc(N4CCN5CCC[C@H]5C4)c3cc21 [TCMDC-140037]	-9.524
CCCCC(CC)CN1C(=O)C(c2ccccc2)(c2ccccc2)N=C1N (stereo not drawn) [TCMDC-136814]	-93.32
CNCCCn1c(N(C)C)nc2cc(-n3cnc4cc(-c5ccc(Cl)cc5)sc4c3=O)ccc21 [TCMDC-138914]	43.83
NC1CCN(CCNCc2cccc(-c3ccc(-c4nc5ccc(F)cc5[nH]4)cc3)c2)C1 (stereo not drawn) [TCMDC-133857]	75.97
CCN1CC=C(c2c[nH]c3ccccc23)CC1 [TCMDC-124447]	-15.41
CCNc1cc(CC)nc(Nc2ccc(C)cc2)n1 [TCMDC-133992]	-2.88
COc1ccc(OC)c(-c2cccc(-c3cccc(NC(=O)c4ccc([N+](=O)[O-])o4)c3)n2)c1 [TCMDC-124799]	113.4
O=C1C2=C(Nc3ccccc3SC2c2cccs2)c2ccccc21 (stereo not drawn) [TCMDC-124060]	-4.275
Cc1nc2nc(N)nc(N)c2c(C)c1Cc1cccc(C(F)(F)F)c1 [TCMDC-137658]	-3.325
Cn1ncc2c3c(CCN4CCC(NCc5cc6c(cn5)OCCO6)CC4)c(Cl)cnc3ccc21 [TCMDC-136008]	9.388
O=C(NCCCCN1CCN(c2ccc3c(c2)CCC3)CC1)c1ccc(NC(=O)c2ccc(Cl)cc2)cc1 [TCMDC-138512]	-2.19
CN1CCC(C(=O)N(Cc2ccc(-c3ccc(CNCCc4ccc(S(C)(=O)=O)cc4)cn3)cc2)C2Cc3ccccc3C2)CC1 [TCMDC-141508]	99.19
O=[N+]([O-])c1ccc(-n2nc(Cc3ccccc3)n(Cc3cccc(F)c3)c2=S)c(C(F)(F)F)c1 [TCMDC-135486]	73.39
CCCCCCn1c2c(c(=N)c3c1CCC3)CCC2 [TCMDC-125620]	20.05
CCCCCCCCCCNCC(O)c1ccc(O)c(C(=O)OC)c1 (stereo not drawn) [TCMDC-132043]	1.141
CN1CCC(NCc2ccc(-c3ccc(S(=O)(=O)NCc4ccccc4)cc3)cc2)CC1 [TCMDC-132227]	101.8
O=C(NC1CCCCC1)N(Cc1cccc(-c2ccc(CNCCc3ccccc3)cc2)c1)C1CCN(Cc2ccccc2)CC1 [TCMDC-140629]	110.5
Oc1ccccc1CNC1CCCCC1NCc1ccccc1O (stereo not drawn) [TCMDC-138468]	62.18

Compound	% Inhibition [%]
O=C(Nc1ccc2c(c1)CCN(C1CCC1)CC2)c1cn(-c2ccccc2)nc1-c1ccccc1 [TCMDC-136083]	54.47
O=c1[nH]c(=O)n2c(nc3ccccc32)[nH]1 [TCMDC-131695]	19.78
CCCCCCOc1ccc(N2C(N)=NC(N)=NC2(C)C)cc1 [TCMDC-137369]	25.73
CCCCCN1CCC(NC(=O)c2ccc(C(=O)Nc3ccc(C(C)C)cc3)cc2)CC1 [TCMDC-136751]	8.673
Cc1cc(N(C)C)nc(Nc2ccc(NC(=O)c3c(F)cccc3F)cc2)n1 [TCMDC-124977]	1.948
Cc1ccc(-n2c(Cc3cccc4ccccc34)nnc2SCCC#N)c(C)c1 [TCMDC-123560]	-0.8399
COc1ccc(CC(C)CON2C(N)=NC(N)=NC2(C)C)cc1 (stereo not drawn) [TCMDC-131722]	5.106
C=CCN1C(=O)c2[nH]nc(-c3cc(C)c(C)cc3O)c2C1c1cccc(Br)c1 (stereo not drawn) [TCMDC-124621]	9.594
Oc1ccc(CCNc2nc(N/N=C/c3ccc(Cl)cc3)nc(N3CCNCC3)n2)cc1 [TCMDC-138543]	-10.01
Oc1cc(-c2nc(-c3ccccc3)[nH]c2-c2ccncc2)ccc1Cl [TCMDC-139660]	-47.58
CCn1cc(CN2C(=O)C(c3ccccc3)(c3ccccc3)N=C2N)cn1 [TCMDC-136798]	10.89
CNCCNCc1ccc(-c2ccc(-c3nc4ccc(F)cc4[nH]3)cc2)cc1 [TCMDC-132832]	83.07
CCOC(=O)C(NC(=O)c1ccc([N+](=O)[O-])o1)C(C)C (stereo not drawn) [TCMDC-131607]	14.28
O=C(CCc1c[nH]cn1)Nc1cccc(-c2ccc(-c3nc4ccccc4[nH]3)s2)c1 [TCMDC-132152]	-14.42
O=C(NC1CCCCN(Cc2ccccc2O)C1)c1cccc(Cl)c1 (stereo not drawn) [TCMDC-141745]	70.72
CC(=O)NCCNCc1cccc(C(=O)NCc2cccc(C(F)(F)F)c2)c1 [TCMDC-140900]	22.07
Nc1nc2cccc3ccc4cccc1c4c32 [TCMDC-142055]	15.08
Cc1cc(N(C)C)nc(Nc2ccc(NC(=O)c3ccccc3C)cc2)n1 [TCMDC-124729]	-17.39
COc1ccc(Cl)cc1-c1nc(C(=O)NCCN2CCCCC2)c(C)s1 [TCMDC-133714]	60.47
N=C(N)NCCN(Cc1ccccc1)c1ccc(Cl)cc1 [TCMDC-131838]	72.85
CC1(CCN2CCC(c3c[nH]c4cnccc34)CC2)CCCc2c(Br)cccc2C1=O (stereo not drawn) [TCMDC-141171]	95.16
